# Records with an inconclusive call do not appear. Entries that show only a call come without a potency. Activity calls are given as the source filed them. The call rests on the fitted dose curve; in most records, active means well fitted inhibition curve with a large enough effect; inconclusive means small, poorly fitted or top-dose-only effect; inactive means flat fitted curve, though single readings scatter.
# Test system: AA1029
# Test: qHTS profiling for inhibitors of Plasmodium falciparum proliferation (AID 504749); further: nearly all actives have a fitted effect of over 60% in size
# Settings: P. falciparum in erythrocytes, SYBR Green DNA, 72 h; series mostly up to 28.7 µM
# Method in brief: (§1)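 Parasite proliferation within erythrocytes, 72 h exposure. Endpoint: SYBR Green I fluorescence after overnight lysis at room temperature. Controls: 0.29 uM artemisinin, DMSO.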
# Potency means the concentration at half of the fitted maximal effect.
row,Compound,Potency
1,CN(C)c1ccc(C(=C2C=CC(=[N+](C)C)C=C2)c2ccc(N(C)C)cc2)cc1,355 nM (active)
2,NCCCC(O)(P(=O)(O)O)P(=O)(O)O,inactive
3,CCn1cc(C(=O)O)c(=O)c2cc(F)c(N3CCNCC3)cc21,inactive
4,Cn1nnc2c(C(N)=O)ncn2c1=O,inactive
5,CCCN[C@H]1CCc2nc(N)sc2C1,inactive
6,CC1=NN(c2ccccc2)C(=O)C1,inactive

# Test system: AS120
# Test: as above
# Settings: P. falciparum in erythrocytes, SYBR Green DNA, 72 h; series mostly up to 28.7 µM
# Method in brief: as §1
row,Compound,Potency
1,CN(C)c1ccc(C(=C2C=CC(=[N+](C)C)C=C2)c2ccc(N(C)C)cc2)cc1,447 nM (active)
2,NCCCC(O)(P(=O)(O)O)P(=O)(O)O,inactive
3,CCn1cc(C(=O)O)c(=O)c2cc(F)c(N3CCNCC3)cc21,inactive
4,Cn1nnc2c(C(N)=O)ncn2c1=O,inactive
5,CCCN[C@H]1CCc2nc(N)sc2C1,inactive
6,CC1=NN(c2ccccc2)C(=O)C1,inactive

# Test system: ATS189
# Test: as above
# Settings: P. falciparum in erythrocytes, SYBR Green DNA, 72 h; series mostly up to 28.7 µM
# Method in brief: as §1
row,Compound,Potency
1,CN(C)c1ccc(C(=C2C=CC(=[N+](C)C)C=C2)c2ccc(N(C)C)cc2)cc1,282 nM (active)
2,NCCCC(O)(P(=O)(O)O)P(=O)(O)O,inactive
3,CCn1cc(C(=O)O)c(=O)c2cc(F)c(N3CCNCC3)cc21,inactive
4,Cn1nnc2c(C(N)=O)ncn2c1=O,inactive
5,CCCN[C@H]1CCc2nc(N)sc2C1,inactive
6,CC1=NN(c2ccccc2)C(=O)C1,inactive

# Test system: ATS95
# Test: as above
# Settings: P. falciparum in erythrocytes, SYBR Green DNA, 72 h; series mostly up to 28.7 µM
# Method in brief: as §1
row,Compound,Potency
1,CN(C)c1ccc(C(=C2C=CC(=[N+](C)C)C=C2)c2ccc(N(C)C)cc2)cc1,501 nM (active)
2,NCCCC(O)(P(=O)(O)O)P(=O)(O)O,inactive
3,CCn1cc(C(=O)O)c(=O)c2cc(F)c(N3CCNCC3)cc21,inactive
4,Cn1nnc2c(C(N)=O)ncn2c1=O,inactive
5,CCCN[C@H]1CCc2nc(N)sc2C1,inactive
6,CC1=NN(c2ccccc2)C(=O)C1,inactive

# Test system: C2A
# Test: as above
# Settings: P. falciparum in erythrocytes, SYBR Green DNA, 72 h; series mostly up to 28.7 µM
# Method in brief: as §1
row,Compound,Potency
1,CN(C)c1ccc(C(=C2C=CC(=[N+](C)C)C=C2)c2ccc(N(C)C)cc2)cc1,355 nM (active)
2,NCCCC(O)(P(=O)(O)O)P(=O)(O)O,inactive
3,CCn1cc(C(=O)O)c(=O)c2cc(F)c(N3CCNCC3)cc21,inactive
4,Cn1nnc2c(C(N)=O)ncn2c1=O,inactive
5,CCCN[C@H]1CCc2nc(N)sc2C1,inactive
6,CC1=NN(c2ccccc2)C(=O)C1,inactive

# Test system: CP185
# Test: as above
# Settings: P. falciparum in erythrocytes, SYBR Green DNA, 72 h; series mostly up to 28.7 µM
# Method in brief: as §1
row,Compound,Potency
1,CN(C)c1ccc(C(=C2C=CC(=[N+](C)C)C=C2)c2ccc(N(C)C)cc2)cc1,398 nM (active)
2,NCCCC(O)(P(=O)(O)O)P(=O)(O)O,inactive
3,Cn1nnc2c(C(N)=O)ncn2c1=O,inactive
4,CCCN[C@H]1CCc2nc(N)sc2C1,inactive
5,CC1=NN(c2ccccc2)C(=O)C1,inactive
